This is an account of results in PubChem BioAssay (EPA / NIEHS).

Each structure is given as a SMILES string. Active and inactive are the calls of the source. The calls were made as follows: active = hit-call score of the fitted dose curve at least 0.9, where 1 is the maximum; inactive = score below 0.9.

Read-out in this assay: Pro-epidermal growth factor (Homo sapiens) (UniProt P01133)
Put plainly: LTEA_HepaRG_EGF: Life Technologies and Expression Analysis (LTEA) Assay for Epidermal growth factor (EGF) using HepaRG (AID 2283489). Particulars: mRNA level, 48 h; actives raise or lower the signal. The method, then: LTEA_HepaRG is a cell based, multiplexed-readout assay that uses HepaRG, a human liver cell line, with measurements taken at 48 hours after chemical dosing on a 96-well plate.LTEA_HepaRG_EGF is one of 102 assay component(s) measured in the LTEA HepaRG cell culture assay. It is a marker of Cell proliferation, survival, death.Data from the assay component LTEA_HepaRG_EGF was analyzed into 1 endpoint. This assay endpoint, LTEA_HepaRG_EGF, was analyzed with bidirectional fitting relative to DMSO as the negative control and baseline of activity. Using a type of inducible reporter, measures of mRNA induction for gain or loss-of-signal activity can be used to understand regulation of transcription factor activity. To generalize the intended target to other relatable targets, this assay endpoint is annotated to the growth factor intended target family, where the subfamily is EGF-like domain.
A total of 1060 chemcials from the ToxCast library were tested in eight-point concentration-response experiments. Cell culture and cytotoxicity assays were conducted at Thermo Fisher Scientific's Custom Services facility (Madison, WI). A single lot of human HepaRG cells (Thermo Fisher Scientific, Frederick, MD) was used for the cell culture experiments. 96-well format collagen type I coated plates of human HepaRG cells were prepared using established methods. Briefly, cryopreserved HepaRG cells were thawed, plated at a density of approximately 100,000 cells/well in HepaRG Thaw, Plate, and General Purpose media (HPRG770, Thermo Fisher Scientific), and incubated for 48 hours. 0.5% DMSO was selected as vehicle control to balance the requisite need of DMSO in HepaRG cultures to maintain differentiation (for example, baseline metabolism, proportions of hepatocytes vs. cholangiocytes), while enabling further hepatic receptor pathway activation (for example, PXR and CAR) in response to chemical exposure. 48 hours after plating, the culture medium was replaced with HepaRG Serum-Free Incudtion Media. Cells were exposed to each test chemical in duplicate and maintained in CO2 incubators for another 48 hours. Chemical plates were thawed to room temperature and 200x concentrations of treatment groups were prepared. 8-point conentration-reponse curves were made with the highest exposure at 100 uM, followed by half-log dilutions, all in 0.5% DMSO. Each test plate contained variouse controls, induction positive controls (1mM phenobarbital), cytotoxicity positive controls ([…] aflatoxin B1), vehicle controls (0.5% DMSO), and total lysis controls (0.5% DMSO). Cell morphology images were taken using an Essen IncuCyte FLR automated microscope, with six 96-well plates imaged in about 24 minutes. Images were captured and exported and JPEG files. Spent culture media was transfered to black-well plates for the LDH assay, and remaining media was sorted at -80 C for later use. Cells were treated with RLT buffer and frozen until shipped for gene expression analysis. Total RNA was isolated from the cell suspension in 75 uL of Buffer RLT (Qiagen, Germantown, MD 20874) by Quintiles/Expression Analysis (Durham, NC) using a custom isolation procedure. Total RNA from each plate well was transferred to a preamplification plate. Fluidigm's 96.96 Dynamic ArrayTM (Fluidigm, Amsterdam, the Netherlands) technology was used for gene expression analyses by quantitative reverse transcription polymerase chain reaction (qRT-PCR, performed by Quintiles/Expression Analysis, Durham, NC)89. Standard TaqManTM Assays (Applied Biosystems/ThermoFisher Scientific, Foster City, CA) were used to assess the expression of 93 genes selected based on their selectivity and sensitivity to important hepatic receptors known to be modulated by environmental chemicals; importance in human hepatocyte functionality; and hepatotoxicity. […]
As to `Oc1c(Cl)cc(Cl)cc1Cl`, the molecule was classed as inactive.
Regarding `CC(C)(C)c1ccccc1O`, the molecule was classed as inactive.
Next, `Cc1cc(C)cc(C)c1`: “inactive”; `Clc1cccc(Cl)c1`: “inactive”; `O=C(N[C@H]1CN2CCC1CC2)c1ccc2c(c1)OCCO2`: “inactive”.
Consider `COc1ccccc1N`, for which the molecule was called inactive.
`CCCCCCCCCCCCc1cccc(S(=O)(=O)O)c1`: the molecule was classed as inactive.
Next, `Clc1cccc(Cl)c1Cl`: “inactive”; `CC(C)O.CC(C)O.OCCN(CCO)CCO.OCCN(CCO)CCO.[Ti]`: “inactive”.
The result for `Oc1cc(Cl)c(Cl)cc1Cl` reads “inactive”.
As to `N#Cc1cccnc1`, the result was inactive.
Next, `O=C(O)C1(c2ccc3c(c2)OC[C@H](Cc2ccc(-c4ccccc4)cc2)[C@H]3O)CCCC1`: “inactive”.
The result for `OCCN(CCO)CCO` reads “inactive”.
